Eya2 phos inh: Eya2 (human) phosphatase inhibition; recombinant Eya2, OMFP fluorescence dephosphorylation (OMFP is methylfluorescein phosphate); Potency, µM (top dose mostly 76.9 µM), for inactives: at the highest dose activity, negative = inhibition, most hits filed as inhibitors; 330,000 compounds, 0.006% hits; further: on the % scale 0 is the no-effect control and ±100 the full control effect
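Eya2 protein (added as 0.2 uM solution) was preincubated with compound for 10 min at ambient temperature in 50 mM HEPES pH 7.5, 50 mM NaCl, 5 uM MgCl2, 0.05% BSA, 1 mM DTT. OMFP (added at 50 uM) then reacted 10 min; fluorescence read at 485/525 nm.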
USP2a inh: blocks human ubiquitin-specific protease USP2a | Potency, µM (top dose mostly 38.3 µM), without a hit: top-dose activity change, negative = inhibition, actives largely listed as inhibitors | 330,000 compounds, 0.01% hits | O75604 | AID 463254 | USP2 core, Ub-CHOP2 coupled fluorogenic reporter, 485/531;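 further: plate controls were DMSO wells for no effect and full inhibition by NEM control for full effect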
Target sequence (O75604 whole entry, looked up): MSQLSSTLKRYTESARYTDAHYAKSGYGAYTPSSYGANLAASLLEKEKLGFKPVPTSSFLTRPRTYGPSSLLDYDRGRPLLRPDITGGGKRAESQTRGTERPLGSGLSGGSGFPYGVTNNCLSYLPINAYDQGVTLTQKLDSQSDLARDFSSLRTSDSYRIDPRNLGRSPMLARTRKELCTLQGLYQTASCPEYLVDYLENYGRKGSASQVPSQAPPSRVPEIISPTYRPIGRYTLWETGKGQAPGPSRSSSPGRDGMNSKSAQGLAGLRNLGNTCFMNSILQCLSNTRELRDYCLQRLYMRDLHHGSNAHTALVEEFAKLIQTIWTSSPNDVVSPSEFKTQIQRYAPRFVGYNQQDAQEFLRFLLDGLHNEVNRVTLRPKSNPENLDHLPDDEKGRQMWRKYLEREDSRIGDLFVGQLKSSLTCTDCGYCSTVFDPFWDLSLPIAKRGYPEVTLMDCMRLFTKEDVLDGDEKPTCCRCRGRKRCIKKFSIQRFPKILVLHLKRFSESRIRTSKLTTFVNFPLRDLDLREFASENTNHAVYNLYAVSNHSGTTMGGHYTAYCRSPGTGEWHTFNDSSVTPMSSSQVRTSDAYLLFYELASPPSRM
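Cell-free coupled assay: 10nM USP2 core preincubated 30min RT with compound in Tris-HCl pH 8.0/CaCl2/CHAPS buffer, then 25nM Ub-CHOP2 and 25nM reporter substrate; fluorescence (Ex 485/Em 531) read after 60min RT, normalized to NEM inhibition, concentration-response curves fitted.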
ClpP mod: qHTS Assay for Activators of ClpP; purified B. subtilis ClpP, FRET peptide cleavage, 20 min; Potency, µM (series often up to 57.5 µM), for inactives: at the top dose activity change, negative = active; 340,000 compounds, 1.9% hits; AID 651965, 2013; active means well fitted falling curve with a large enough effect; inconclusive means small, poorly fitted or top-dose-only effect; inactive means no such curve, though single readings can be large or run the other way; further: the source files actives as falling curves though it sought activators and does not explain the sign; nearly all actives have a fitted effect of over 65% in size
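ClpP 10 microg/mL final, pH 8 Tris/KCl buffer with BSA, glycerol, Tween-20; compound pinned in; FRET-FV substrate; RT 20 min; Ex320/Em430; ΔFRET vs ADEP 5.8 microM, DMSO, no enzyme.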
GALK inhibitor: blocks human galactokinase activity. P51570. Purified GALK, Kinase-Glo residual ATP luminescence. 270,000 compounds, 0.007% hits. Potency, µM (top dose mostly 57.5 µM), for inactives: at the highest dose activity change, negative = inhibition, hits mostly inhibitors; further: on the % scale 0 is the no-effect control and ±100 the full control effect
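Kinase-Glo Plus luminescence measured ATP left after a 1 h room-temperature reaction. The reaction used 5 nM GALK, 100 uM galactose and 35 uM ATP at pH 8.0 (20 mM HEPES, 5 mM MgCl2, 60 mM NaCl, 1 mM DTT, 0.01% BSA).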
* = called active by the depositor; u = inconclusive; x = no result shown; ! = not confirmed by another sample; [ ] = another dose, or the depositor's remark. The full list was thinned out, with hits kept by preference. Unless noted, the call rests on the fitted dose curve; in most records, active means well fitted inhibition curve with a large enough effect; inconclusive means small, poorly fitted or top-dose-only effect, or effect the other way; inactive means flat fitted curve, though single readings scatter. Potency means the concentration at half of the fitted maximal effect.

SMILES	Eya2 phos inh	USP2a inh	ClpP mod	GALK inhibitor
CSC[C@H](NC(=O)COc1cc2c(c3oc(=O)c(C)c(C)c13)CCC(C)(C)O2)C(=O)O	-8.0%	-5.2%	28.2µM*	1.3%
Cc1ccc(NC(=O)c2cn(CCC#N)nc2-c2ccc3c(c2)OCCO3)c([N+](=O)[O-])c1	11.2%	-0.4%	28.2µM*	1.1%
CN(C)C(=O)Oc1ccc(-c2cn3cc(Cl)ccc3n2)cc1	0.7%	2.1%	u	5.8%
O=C(CN1C(=O)CCSc2ccccc21)N1CCC2(CC1)OCCO2	12.0%	-1.4%	0.1%	-0.1%
CC(C)OCCCNC(=O)c1c(N)n(CC2CCCO2)c2nc3ccccc3nc12 (stereo not given)	-23.7%	-1.5%	14.1µM*	-0.2%
COc1ccccc1-n1c(-c2ccoc2)nc2ccccc2c1=O	0.8%	0.3%	-1.8%	1.3%
COc1ccccc1C(=O)Nc1ccc2nc(SCC(=O)N3CCCc4ccccc43)sc2c1	x	x	10µM*	x
Cn1c(C(=O)N2CCC3(CC2)OCCO3)cc2c(=O)n(C)c3ccccc3c21	4.8%	2.2%	-13.9%	-1.8%
CCOP(=O)(OCC)c1ccc(OP(=O)(c2cccc([N+](=O)[O-])c2)c2cccc([N+](=O)[O-])c2)cc1	-0.1%	-1.9%	35.5µM*	2.6%
O=c1[nH]c(=O)n(Cc2ccccc2)c(O)c1/C=N/NCCO	4.2%	-0.2%	-0.2%	1.4%
CC(C)CCOC(=O)c1c(N)n(CC2CCCO2)c2nc3ccccc3nc12 (stereo not given)	u	-9.0%	28.2µM*	-0.1%
CN(C)C(=O)Oc1ccc(-c2cn3cc(C(F)(F)F)ccc3n2)cc1	0.4%	2.9%	10µM*	x
CN1CCN(/N=C/c2c(O)n(CCC3=CCCCC3)c(=S)[nH]c2=O)CC1	3.2%	1.7%	-0.7%	-1.5%
CC(=O)N1CCC2(CC1)CC(=O)c1cc(OCC(=O)N3CCN(C)CC3)ccc1O2	3.3%	1.9%	20µM*	2.2%
Cc1ccc(Cl)cc1N1CCN(C(=O)c2cn(CC(C)C)c(=O)c3c2c2ccccc2n3C)CC1	x	x	12.6µM*	x
CC(=O)[C@H]1CCC2C3CC[C@H]4C[C@H](O)CC[C@]4(C)C3CC[C@@]21C (stereo not given in full)	-4.4%	x	x	x
Cn1c2ccccc2c2c(C(=O)N3CCC4(CC3)OCCO4)cn(C3CCCCC3)c(=O)c21	4.6%	3.5%	17.8µM*	1.7%
COc1ccc(C=C2C(=O)N(C)C(=O)N(C)C2=O)cc1COc1ccc(NC(C)=O)cc1	-4.1%	0.7%	x	8.9%
O=C(c1ccc(Cl)cc1)N1CCC2(CC1)OCCO2	9.5%	-1.9%	-0.7%	3.5%
Cc1cccc2c1=NC(=O)/C(=C/c1c(O)[nH]c(=O)[nH]c1=O)C=2	-4.6%	5.4%	12.6µM*	-0.7%
CCC(=Nc1ccc2c(c1)CCC2)c1c(O)n(C2CCCCC2)c(=O)[nH]c1=O	-4.4%[15.4 µM]	-1.4%	0.2%	0.0%
Clc1ccc(C(c2ccccc2)c2ncc[nH]2)cc1 (stereo not given)	4.2%	-0.6%	0.6%	-3.7%
O=[N+]([O-])c1c2ccccc2cc2ccccc12	-12.2%	-0.4%	-1.4%	x
CCCOC(=O)Nc1ccc([As](=O)(O)O)cc1NC(=O)OCCC	-7.7%	1.0%	x	2.9%
COC(=O)C(C)Oc1cc(C)cc2oc(=O)c3c(c12)CCCC3 (stereo not given)	x	x	25.1µM*	5.0%
SMILES	Eya2 phos inh	USP2a inh	ClpP mod	GALK inhibitor
COc1ccc(CNCC(=O)N2CCC3(CC2)OCCO3)cc1	3.2%	-1.9%	-8.1%	5.2%
C#CC1(O)CCC2C3CCC4=CC(=O)CCC4=C3C=CC21C (stereo not given)	x	x	28.2µM*	x
COc1cc2[nH]c(=O)n(-c3ccccc3)c(=O)c2cc1OC	-20.8%	1.0%	25.1µM*	-2.9%
CN1CCCC1c1ccc(=O)[nH]c1 (stereo not given)	x	x	31.6µM*	x
C=CCc1c(C)nc(C)nc1N/N=C/c1ccc(N(C)C)cc1	28.1%	-2.3%	20µM*	0.2%
Fc1ccc(C[n+]2c(-c3ccccc3)cc(-c3ccccc3)cc2-c2ccccc2)cc1	-28.2%	3.7%	4.4%	x
Nc1ccc2c(c1)Cc1ccccc1-2	-2.8%	4.5%	11.2µM*	0.2%
CC(=O)Nc1ccc(OC(=O)N(C)c2ccccc2)cc1	-16.4%	-1.8%	-0.7%	1.0%
COc1ccc(C(CC(=O)N2CCC3(CC2)OCCO3)NS(=O)(=O)c2ccc(F)cc2)cc1 (stereo not given)	-21.1%	0.5%	22.4µM*	1.5%
C[C@@H]1CC2(CCCC[N+]2(C)C)C[C@H]1C	13.3%	15.5%	x	0.0%
CCCCCCOC(=O)c1ccccc1N	20.0%	0.1%	22.4µM*	-4.7%
O=C(c1ccc2nc3ccc(Cl)cc3c(=O)n2c1)N1CCC2(CC1)OCCO2	x	x	14.1µM*	x
O=C(Nc1ccc2nc(SCC(=O)N3CCCc4ccccc43)sc2c1)c1ccccc1F	x	x	17.8µM*	x
CCOC(=O)C(NC(=O)CC)(Nc1ccc(C(O)(C(=O)OCC)C(F)(F)F)cc1C)C(F)(F)F (stereo not given)	6.0%	3.7%	1.4%	-2.5%
COC(=O)C1=C(c2ccc(Cl)c(C(F)(F)F)c2)C[C@@H]2CC[C@H]1N2C(=O)NCc1ccc2c(c1)OCO2	-19.7%	3.0%	-0.3%	x
Cc1cnc(NC(=O)CN2CCCCC2)s1	9.8%	2.1%	14.1µM*	-8.6%
CCCc1nnc(NC(=O)CCC(=O)N2CCC3(CC2)OCCO3)s1	u	-4.4%	0.4%	3.6%
CN1C(=O)C(=Cc2ccc(OCC(=O)Nc3ccccc3)cc2)C(=O)N(C)C1=O	5.2%	-0.7%	15.8µM*	3.5%
Cc1cc(C)cc(-n2c(=O)[nH]c3ccccc3c2=O)c1	x	x	-23.8%	x
O=C(CNC(=O)OCc1ccccc1)NCC(=O)Nc1ccc(Br)cc1C(=O)c1ccccc1	-2.8%	3.0%	25.1µM*	1.0%
O=c1cc(CN2CC=C(c3ccccc3)CC2)c2c(ccc3ccccc32)o1	-4.7%	3.1%	x	-1.4%
CCOP(=O)(OCC)C(c1ccccc1)N(C)C=O (stereo not given)	-2.8%	3.9%	1.0%	-0.3%
Cc1cc(C(=O)C[N+]23CCN(CC2)CC3)c(C)n1-c1ccc(Br)cc1	-5.1%	3.3%	x	-2.3%
CCOC(=O)Nc1ccc(NCc2ccc(F)cc2)nc1N	50.1µM*!	u	-28.3%	x
CCOP(=O)(OCC)C(O)c1cccc([N+](=O)[O-])c1 (stereo not given)	5.1%	2.8%	0.7%	3.3%
C=C1[C@H]2CC[C@H]3[C@]4(C)C[C@H](O[C@H]5O[C@H](CO)[C@@H](OS(=O)(=O)O)[C@H](OS(=O)(=O)O)[C@H]5OC(=O)CC(C)C)C[C@@H](C(=O)O)[C@H]4CC[C@]3(C2)[C@H]1O	12.4%	2.8%	1.1%	x
Cc1cc(OCC(=O)OC(C)C)c2c3c(c(=O)oc2c1)CCCC3	13.6%	-5.9%	35.5µM*	1.6%
O=C(CN1CCCCC1)NCC(=O)Nc1ccc(Br)cc1C(=O)c1ccccc1	-11.9%	0.3%	-1.5%	x
